Source: PubChem BioAssay
This is a sample that favours compounds with a hit; in the whole collection about 19% have one here.
HT1080NT lethal = kills 2HG-producing HT-1080-NT fibrosarcoma cells | HT-1080-NT fibrosarcoma viability, CellTiter-Glo ATP luminescence, 48 h | Potency, µM (doses to about 46.1 µM), most hits filed as cytotoxic | 1.6% of 360,000 active | AID 686970;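 further: NT is the 2HG producing partner of a matched IDH1 knockdown line; nearly all actives have a fitted effect of over 55% in size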
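A 48-hour cytotoxicity screen used HT-1080-NT cells plated 2 hours before compound delivery. ATP-based CellTiter-Glo luminescence measured viability, normalized to DMSO and no-cell controls.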
HT1080 IDH1KD tx = toxicity to HT-1080 IDH1 knockdown cells (counter line) | Potency, µM (series often up to 46.1 µM), most hits filed as cytotoxic | 2% of 360,000 active | HT-1080 IDH1 knockdown viability, ATP luminescence, 48 h
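IDH1KD HT-1080 cells, 750/well, RPMI + 5% FBS; compound pinned after 2 h settling; 48 h, 37 °C; CellTiter-Glo luminescence; % activity normalised to DMSO and no-cell wells; curves fitted, classed by r2 and efficacy.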
DT40 TDP1 no CPT = qHTS for Inhibitors of human tyrosyl-DNA phosphodiesterase 1 (TDP1): qHTS in cells in absence of CPT | DT40 Tdp1-/- hTDP1 cells, no CPT, ATP luminescence, 48 h | Potency, µM (top dose mostly 46.2 µM), most hits filed as inhibitors | 15% of 420,000 active | AID 686978, 2013; further: nearly all actives have a fitted effect of over 55% in size
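Growth kinetics read by CellTiter-Glo luminescence after ≥48 hr at 37 °C. Cells: DT40 Tdp1-/- stably carrying human TDP1, 400 per well, compound exposure in the absence of CPT (DMSO vehicle).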
ELG1 repair inh = ELG1-dependent DNA repair inhibition. HEK293T ELG1-luciferase reporter, luminescence, 16 h; DNA damage induced by 5-fluorouridine. Potency, µM (highest dose often 46.1 µM), most hits filed as inhibitors. 2.3% of 330,000 active. AID 504467; further: nearly all actives have a fitted effect of over 55% in size
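DMSO vehicle served as the neutral condition. Each well held 2,000 cells given 5-fluorouridine plus compound; after 16 hr at 37 °C/5% CO2, ONE-Glo was added and luciferase measured 30 min later.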
TDP1 cell CPT = DT40-hTDP1 cell growth loss with CPT; chicken DT40 Tdp1-/-;hTDP1 cells + 20 nM CPT, ATP luminescence, 48 h; Potency, µM (top dose mostly 46.2 µM), actives largely listed as inhibitors; 12% of 420,000 active; further: nearly all actives have a fitted effect of over 55% in size
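Cell growth measured by CellTiter-Glo luminescence after a minimum 48 h, 37 C compound exposure with 20 nM CPT in Tdp1-knockout DT40 cells stably expressing hTDP1, seeded 400/well; qHTS titration format.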
IL-1B inflam inh = blocks inflammasome-driven IL-1 beta release; THP-1 LPS/ATP IL-1B secretion, AlphaLISA, 16 h; active compounds read low; activity change, % at 57.5 µM; 4.7% of 360,000 active; AID 743279; in the data active means activity change below about -50%; inconclusive means mostly about -30% to -49%
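Secreted IL-1B measured by AlphaLISA bead assay after 16 h compound exposure of THP-1 cells; compounds (final up to 57.5 uM) added 1 h before LPS (250 ng/mL) and ATP (1.25 mM) stimulation; lower signal means less secretion.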
Hits are given with their value; i = inactive; ? = inconclusive; nt = no result shown. Unless noted, the call rests on the fitted dose curve; in most records, active means well fitted curve in the direction sought with a large enough effect; inconclusive means small, poorly fitted or top-dose-only effect, or another doubt; inactive means no such curve, though single readings can be large; an effect the other way counts as inactive or inconclusive.

SMILES | HT1080NT lethal | HT1080 IDH1KD tx | DT40 TDP1 no CPT | ELG1 repair inh | TDP1 cell CPT | IL-1B inflam inh
CC(C)n1ncc2c(C(=O)N3CCN(c4ccc(F)cc4)CC3)cc(-c3ccccc3)nc21 | i | i | ? | ? | ? | -58
CC(=O)c1ccc(Nc2ccc([N+](=O)[O-])c3nonc23)cc1 | ? | ? | 23µM | i | ? | i
CCc1ccc(NC(=O)CCCn2nc(CC)n3c(cc4occc43)c2=O)cc1 | i | i | i | i | ? | i
CC1=CC(=O)C=C(C)C1=NOC(=O)/C=C\c1ccccc1 | i | i | i | i | 16µM | i
COc1ccccc1NC(=O)CSc1nnc(CC(=O)Nc2ccccc2C)n1C | i | i | i | i | i | i
CN(C)Cc1cc(OCc2ccccc2)cc(CN(C)C)c1O | i | i | i | nt | i | ?
CCCc1c(C(=O)N/N=C(\C)c2ccccn2)nnn1-c1nonc1N | ? | ? | 1.6µM | nt | 2.6µM | i
COc1ccc(CCNC(=O)Cn2c(C)c3cnn(-c4ccccc4)c(=O)c3c2C)cc1OC | nt | nt | i | nt | i | nt
CCOC(=O)c1ccc(NC(=O)CC2OCCN(CC)C2=O)cc1 (stereo not given) | i | i | 13µM | ? | 18µM | i
COc1ccc(OC)c(NC(=O)c2cn3c4c(ccc(Cl)c4c2=O)OC(C)C3)c1 (stereo not given) | nt | nt | i | nt | i | nt
O=C(c1ccccc1-n1cccn1)N1CCOc2c(cc(-c3ncc(C(F)(F)F)cc3Cl)cc2OCC2CCCO2)C1 (stereo not given) | nt | nt | i | nt | ? | nt
N#Cc1cccc(-c2nc3cnc(N4CCOCC4)nc3n(C3CC3)c2=O)c1 | nt | nt | i | nt | i | nt
COCCCN(C(=O)c1cc(Cl)nc2ccccc12)c1c(N)n(Cc2ccccc2)c(=O)[nH]c1=O | i | i | i | i | i | i
COC(=O)C1=C(C)N(Cc2ccccc2)C(=NCCCCO)N[C@H]1c1ccccc1 | i | i | ? | i | ? | i
CCc1nc2ccc(C(=O)N(C)Cc3ccco3)cn2c1N(CC)Cc1cccc(Br)c1 | ? | i | 13µM | nt | 12µM | i
CSc1cccc(NC(=O)CN(C)S(=O)(=O)c2ccc3c(c2)n(C)c(=O)c(=O)n3C)c1 | nt | nt | i | nt | i | nt
Cc1cccc(N2N=C(C(=O)O)CCC2=O)c1 | i | i | i | i | i | i
Cc1ccc(SCCc2cc[n+](CC(=O)c3ccccc3)cc2)cc1 | i | i | 16µM | ? | 16µM | -151
CCN(CC)CCNC(=O)CNC(=O)c1nn(-c2ccc(OC)c(OC)c2)c(=O)c2ccccc12 | i | i | i | i | i | i
O=C(Nc1c(C(=O)Nc2cccc(C(F)(F)F)c2)oc2ccccc12)c1cc(=O)c2ccccc2o1 | nt | nt | ? | nt | 4.11µM | nt
Cn1c(NCCCN2CCOCC2)nc2c1c(=O)n(Cc1ccc(Cl)cc1Cl)c(=O)n2C | i | i | ? | ? | 23µM | i
CCOc1ccc(CC(=O)Nc2c(C(=O)c3ccc(C)cc3)oc3ccccc23)cc1OCC | nt | nt | 18.4µM | nt | ? | nt
COC(=O)C1C(=O)C2=C(CC1C)NC(C)=C(C(=O)OCc1ccc(OC)cc1)C2c1ccc(C)o1 (stereo not given) | i | i | 10µM | ? | ? | i
O=c1cc(-c2ccccc2Cl)oc2c(NS(=O)(=O)c3ccccc3OC(F)(F)F)ccc(O)c12 | ? | i | ? | ? | 21µM | i
O=C(NCc1ccccc1)c1cc(C2COCCN2C(=O)c2ccc3c(c2)CCO3)on1 (stereo not given) | i | i | i | nt | i | i
SMILES | HT1080NT lethal | HT1080 IDH1KD tx | DT40 TDP1 no CPT | ELG1 repair inh | TDP1 cell CPT | IL-1B inflam inh
O=S1(=O)C[C@@H](N2CCN(CC3CC3)CC2)[C@H](COCc2ccccc2)N1 | i | i | i | nt | i | i
CC1(c2ccc(O)cc2)NC(=O)N(c2ccccc2)N1 (stereo not given) | 5.8µM | 10µM | i | ? | i | i
CC(C)N1CCC2(CC1)N=C(c1ccc3c(c1)OCO3)CC(c1cc(Cl)ccc1O)N2 (stereo not given) | ? | ? | 5.2µM | i | 5.8µM | -117
COc1cccc(/C=C2\Sc3ccc(C(=O)NCc4cccnc4)cc3N(C)C2=O)c1 | i | i | ? | ? | ? | -81.8
COc1ccc(-c2cccc(C(=O)Nc3ccc(OC)c(OC)c3)c2)cc1 | ? | ? | i | i | i | i
O=C1C(c2ccc(F)cc2)N(CCc2ccc(Cl)cc2)C(=O)CN1C1CCCCC1 (stereo not given) | nt | nt | 21µM | nt | 16µM | nt
O=P(OCC1CCCO1)(OCC1CCCO1)OCC1CCCO1 (stereo not given) | i | i | i | nt | i | i
COc1cc(-c2ccno2)ccc1S(=O)(=O)N1CCN(c2cccc(Cl)c2)CC1 | nt | nt | ? | nt | 23µM | nt
O=C(NCCCN1CCOCC1)c1cc(-c2ccc3c(c2)OCO3)nc2ccccc12 | i | i | ? | i | i | ?
CC(=O)Nc1ccc(NC(=O)c2oc3c(c2C)-c2nn(Cc4ccccc4Cl)cc2CC3)cc1 | nt | nt | 18µM | nt | 8.2µM | nt
CC(C)C[C@H]1CN(CCCC[C@H]2CNC(=O)C(=O)N2Cc2ccccc2)C(=O)C(=O)N1CC1CCCCC1 | i | i | i | nt | i | i
Cc1cc[n+]2c3c(cccc13)CCC2 | i | i | 18µM | i | 21µM | i
COc1cccc(C2CC(=O)Nc3cc(OC)c(OC)cc32)c1 (stereo not given) | i | i | i | i | i | i
O=C(C[C@@H]1C/C=C\C[C@H](NC(=O)OCC2c3ccccc3-c3ccccc32)C(=O)OC[C@@H]2CCCN2C1=O)N[C@@H](CO)Cc1ccccc1 | i | i | 18.4µM | ? | 18.4µM | i
CC(C)OC(=O)c1ccc(N2CCN(c3ccccc3F)CC2)nc1 | i | i | 18µM | ? | ? | i
CCc1ccccc1NC(=O)C(=O)NCCCN1CCOCC1 | nt | nt | i | nt | i | nt
COC(=O)COc1ccc(-c2nccc(-c3ccc(Br)cc3)n2)cc1 | ? | i | ? | i | 21µM | i
Cc1cc(O)c(C(c2ccc(F)cc2)N2CCN(c3ccccc3)CC2)c(=O)n1Cc1ccco1 (stereo not given) | nt | nt | i | nt | i | nt
COCCCNC(=O)/C=C/c1ccc(Cl)cc1Cl | i | i | ? | ? | i | i
CCOC(=O)C1=CC[C@@H](c2ccccc2Cl)N(S(=O)(=O)c2ccc(C)cc2)[C@H]1C(=O)OCC | i | i | 21µM | i | ? | i
COc1cc(C(=O)NCc2cccnc2)ccc1OCC(=O)Nc1cccc(C(F)(F)F)c1 | ? | i | 3.7µM | i | 5.2µM | i
